From ChEMBL document CHEMBL1961873, “Compounds: GSK PKIS; Assays: Nanosyn kinase panel” (2012) come the findings set out here.

SMILES strings stand for the structures.

The term inhibition denotes the relative decrease from the control value, in per cent.

Experiment [1] deals with Fibroblast growth factor receptor 4 (Homo sapiens) (UniProt P22455). Conditions: at 1 µM.
Experiment [2] concerns the target Tyrosine-protein kinase Fgr (Homo sapiens) (UniProt P09769). Conditions: at 0.1 µM.
Experiment [3] has the same target. Conditions: at 1 µM.
In experiment [4] the target is Vascular endothelial growth factor receptor 1 (Homo sapiens) (UniProt P17948). Conditions: at 0.1 µM.
Vascular endothelial growth factor receptor 1 (Homo sapiens), sequence (P17948 whole entry): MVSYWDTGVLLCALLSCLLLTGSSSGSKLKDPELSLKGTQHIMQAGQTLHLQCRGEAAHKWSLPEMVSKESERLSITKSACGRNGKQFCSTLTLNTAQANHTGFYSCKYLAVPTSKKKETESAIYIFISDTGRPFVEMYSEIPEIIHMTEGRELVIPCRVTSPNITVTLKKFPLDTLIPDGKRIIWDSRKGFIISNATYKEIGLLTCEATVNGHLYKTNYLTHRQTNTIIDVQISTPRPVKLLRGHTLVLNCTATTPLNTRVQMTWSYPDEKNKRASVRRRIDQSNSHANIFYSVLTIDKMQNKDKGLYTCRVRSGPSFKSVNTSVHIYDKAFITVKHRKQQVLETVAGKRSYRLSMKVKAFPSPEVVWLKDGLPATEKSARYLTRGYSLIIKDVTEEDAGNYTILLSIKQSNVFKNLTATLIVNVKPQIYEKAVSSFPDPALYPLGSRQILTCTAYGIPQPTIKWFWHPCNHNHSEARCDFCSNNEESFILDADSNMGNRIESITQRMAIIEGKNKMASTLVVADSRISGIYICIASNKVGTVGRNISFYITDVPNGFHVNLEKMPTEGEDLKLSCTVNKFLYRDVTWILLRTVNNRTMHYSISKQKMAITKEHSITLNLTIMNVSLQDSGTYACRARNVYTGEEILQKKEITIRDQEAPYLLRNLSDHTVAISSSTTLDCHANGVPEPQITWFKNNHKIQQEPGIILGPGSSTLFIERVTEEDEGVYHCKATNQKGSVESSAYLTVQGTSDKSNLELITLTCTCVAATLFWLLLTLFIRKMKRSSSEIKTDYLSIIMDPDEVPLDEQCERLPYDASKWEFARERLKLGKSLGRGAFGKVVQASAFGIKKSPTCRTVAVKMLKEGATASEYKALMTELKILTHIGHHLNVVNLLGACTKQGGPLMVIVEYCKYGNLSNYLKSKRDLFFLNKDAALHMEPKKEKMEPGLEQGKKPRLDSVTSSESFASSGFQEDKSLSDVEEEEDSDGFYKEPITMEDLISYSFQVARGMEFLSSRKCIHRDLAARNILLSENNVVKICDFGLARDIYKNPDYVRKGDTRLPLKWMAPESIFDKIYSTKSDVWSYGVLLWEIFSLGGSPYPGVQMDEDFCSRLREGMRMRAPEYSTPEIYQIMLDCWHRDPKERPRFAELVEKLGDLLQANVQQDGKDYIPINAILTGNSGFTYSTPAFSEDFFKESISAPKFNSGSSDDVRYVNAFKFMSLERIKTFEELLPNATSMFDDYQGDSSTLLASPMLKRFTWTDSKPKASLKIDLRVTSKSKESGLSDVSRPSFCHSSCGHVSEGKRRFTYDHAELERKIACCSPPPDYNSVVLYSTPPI
For experiment [5] the target is unchanged. To be noted: at 1 µM.
Experiment [6] addresses Receptor-type tyrosine-protein kinase FLT3 (Homo sapiens) (UniProt P36888). Conditions: at 0.1 µM.
The target is the same in experiment [7]. Conditions: at 1 µM.
The test system of experiment [8] is T1, Receptor-type tyrosine-protein kinase FLT3 (Homo sapiens), P36888 [D835Y].
T1 sequence (whole entry): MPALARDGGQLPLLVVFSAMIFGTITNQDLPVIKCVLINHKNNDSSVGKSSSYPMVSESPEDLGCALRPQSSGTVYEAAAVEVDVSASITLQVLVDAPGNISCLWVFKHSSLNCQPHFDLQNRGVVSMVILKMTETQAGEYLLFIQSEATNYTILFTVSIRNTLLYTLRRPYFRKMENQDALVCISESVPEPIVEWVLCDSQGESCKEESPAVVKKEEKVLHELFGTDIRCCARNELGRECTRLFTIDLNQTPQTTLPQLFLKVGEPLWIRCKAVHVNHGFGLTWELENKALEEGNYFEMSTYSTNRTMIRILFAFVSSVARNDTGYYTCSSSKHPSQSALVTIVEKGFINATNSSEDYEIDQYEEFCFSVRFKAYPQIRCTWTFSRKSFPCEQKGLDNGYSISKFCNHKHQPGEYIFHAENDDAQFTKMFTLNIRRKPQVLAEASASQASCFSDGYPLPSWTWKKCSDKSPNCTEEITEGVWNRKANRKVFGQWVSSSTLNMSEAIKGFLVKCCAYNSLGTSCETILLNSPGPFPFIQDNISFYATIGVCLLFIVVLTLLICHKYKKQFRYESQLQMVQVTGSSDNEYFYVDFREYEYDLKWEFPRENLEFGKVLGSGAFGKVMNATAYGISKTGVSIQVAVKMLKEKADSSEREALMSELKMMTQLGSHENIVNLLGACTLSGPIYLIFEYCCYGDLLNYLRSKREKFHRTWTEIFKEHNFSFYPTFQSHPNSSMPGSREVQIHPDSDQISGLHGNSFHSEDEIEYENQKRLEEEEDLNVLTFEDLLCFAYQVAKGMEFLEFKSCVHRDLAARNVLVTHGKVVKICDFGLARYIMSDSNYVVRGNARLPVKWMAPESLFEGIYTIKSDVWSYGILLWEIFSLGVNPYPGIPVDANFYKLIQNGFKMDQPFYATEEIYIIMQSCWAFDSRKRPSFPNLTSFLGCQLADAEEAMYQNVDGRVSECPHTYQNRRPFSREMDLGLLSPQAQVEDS
To be noted: at 0.1 µM.

The target in experiment [9] is Non-receptor tyrosine-protein kinase TYK2 (Homo sapiens) (UniProt P29597). Conditions: at 1 µM.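 Also: values are mean percent inhibition of TYK2 kinase.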
Non-receptor tyrosine-protein kinase TYK2 (Homo sapiens), sequence (P29597 whole entry): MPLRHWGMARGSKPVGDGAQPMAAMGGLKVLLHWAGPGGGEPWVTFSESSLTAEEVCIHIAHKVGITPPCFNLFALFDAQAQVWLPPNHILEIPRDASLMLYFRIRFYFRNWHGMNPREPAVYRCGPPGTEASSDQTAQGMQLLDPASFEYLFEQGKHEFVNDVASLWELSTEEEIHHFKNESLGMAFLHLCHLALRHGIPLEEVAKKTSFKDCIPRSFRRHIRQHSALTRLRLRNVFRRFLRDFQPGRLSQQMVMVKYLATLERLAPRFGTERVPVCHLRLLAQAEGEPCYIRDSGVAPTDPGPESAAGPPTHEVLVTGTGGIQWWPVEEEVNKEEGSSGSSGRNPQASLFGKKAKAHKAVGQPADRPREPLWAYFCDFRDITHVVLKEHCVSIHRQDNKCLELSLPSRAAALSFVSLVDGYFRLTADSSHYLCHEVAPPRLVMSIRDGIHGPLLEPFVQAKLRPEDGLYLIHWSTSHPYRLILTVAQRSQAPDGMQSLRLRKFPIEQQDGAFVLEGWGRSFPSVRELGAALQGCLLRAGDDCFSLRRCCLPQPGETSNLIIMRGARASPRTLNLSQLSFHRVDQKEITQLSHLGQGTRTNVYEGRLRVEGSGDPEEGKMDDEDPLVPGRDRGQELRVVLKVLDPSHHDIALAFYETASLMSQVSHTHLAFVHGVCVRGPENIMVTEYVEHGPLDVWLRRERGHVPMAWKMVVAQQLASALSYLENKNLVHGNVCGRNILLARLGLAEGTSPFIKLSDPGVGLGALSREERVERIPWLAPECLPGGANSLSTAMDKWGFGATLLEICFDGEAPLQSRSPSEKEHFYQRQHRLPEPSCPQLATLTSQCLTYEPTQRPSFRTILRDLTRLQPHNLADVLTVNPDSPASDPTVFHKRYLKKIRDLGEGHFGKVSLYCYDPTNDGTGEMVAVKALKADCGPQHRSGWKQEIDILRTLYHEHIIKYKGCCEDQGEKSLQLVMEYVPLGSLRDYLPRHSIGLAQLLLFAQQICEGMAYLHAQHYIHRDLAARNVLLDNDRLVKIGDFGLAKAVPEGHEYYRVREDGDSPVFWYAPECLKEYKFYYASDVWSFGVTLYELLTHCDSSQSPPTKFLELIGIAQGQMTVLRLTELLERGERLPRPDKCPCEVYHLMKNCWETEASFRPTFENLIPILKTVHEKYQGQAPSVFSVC
Experiment [10] concerns the target T2, Tyrosine-protein kinase receptor TYRO3 (Homo sapiens) (UniProt Q06418).
T2 sequence (whole entry): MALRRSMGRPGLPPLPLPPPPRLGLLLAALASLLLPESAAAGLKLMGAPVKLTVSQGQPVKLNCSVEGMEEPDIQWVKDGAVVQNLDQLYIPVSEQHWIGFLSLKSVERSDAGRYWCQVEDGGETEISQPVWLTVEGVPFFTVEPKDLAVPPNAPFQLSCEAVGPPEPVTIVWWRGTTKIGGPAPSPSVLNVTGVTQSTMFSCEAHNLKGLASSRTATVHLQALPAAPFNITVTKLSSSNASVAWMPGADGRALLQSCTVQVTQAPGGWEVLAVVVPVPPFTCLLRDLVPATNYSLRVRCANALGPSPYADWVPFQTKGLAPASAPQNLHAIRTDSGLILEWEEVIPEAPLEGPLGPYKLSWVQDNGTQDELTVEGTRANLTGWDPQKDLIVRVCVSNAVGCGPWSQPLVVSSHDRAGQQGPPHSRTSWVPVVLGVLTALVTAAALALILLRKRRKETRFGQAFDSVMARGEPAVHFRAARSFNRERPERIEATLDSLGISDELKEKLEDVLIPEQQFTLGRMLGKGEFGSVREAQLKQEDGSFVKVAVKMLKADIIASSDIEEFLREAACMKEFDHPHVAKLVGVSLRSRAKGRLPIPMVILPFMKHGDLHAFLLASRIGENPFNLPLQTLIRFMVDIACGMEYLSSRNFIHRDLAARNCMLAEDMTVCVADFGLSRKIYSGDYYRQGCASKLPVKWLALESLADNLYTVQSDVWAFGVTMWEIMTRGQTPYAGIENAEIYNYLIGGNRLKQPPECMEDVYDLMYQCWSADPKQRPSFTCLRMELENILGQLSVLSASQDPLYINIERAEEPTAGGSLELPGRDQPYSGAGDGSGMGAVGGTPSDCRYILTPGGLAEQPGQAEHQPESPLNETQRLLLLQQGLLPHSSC
Conditions: at 0.1 µM.

Experiment [11] concerns the target T2, Tyrosine-protein kinase receptor TYRO3 (Homo sapiens). To be noted: at 1 µM.
Experiment [12] addresses Tyrosine-protein kinase Yes (Homo sapiens) (UniProt P07947). Conditions: at 0.1 µM.
The target is the same in experiment [13]. Conditions: at 1 µM.
Experiment [14] has as its target T3, Tyrosine-protein kinase ZAP-70 (Homo sapiens) (UniProt P43403).
T3 sequence (whole entry): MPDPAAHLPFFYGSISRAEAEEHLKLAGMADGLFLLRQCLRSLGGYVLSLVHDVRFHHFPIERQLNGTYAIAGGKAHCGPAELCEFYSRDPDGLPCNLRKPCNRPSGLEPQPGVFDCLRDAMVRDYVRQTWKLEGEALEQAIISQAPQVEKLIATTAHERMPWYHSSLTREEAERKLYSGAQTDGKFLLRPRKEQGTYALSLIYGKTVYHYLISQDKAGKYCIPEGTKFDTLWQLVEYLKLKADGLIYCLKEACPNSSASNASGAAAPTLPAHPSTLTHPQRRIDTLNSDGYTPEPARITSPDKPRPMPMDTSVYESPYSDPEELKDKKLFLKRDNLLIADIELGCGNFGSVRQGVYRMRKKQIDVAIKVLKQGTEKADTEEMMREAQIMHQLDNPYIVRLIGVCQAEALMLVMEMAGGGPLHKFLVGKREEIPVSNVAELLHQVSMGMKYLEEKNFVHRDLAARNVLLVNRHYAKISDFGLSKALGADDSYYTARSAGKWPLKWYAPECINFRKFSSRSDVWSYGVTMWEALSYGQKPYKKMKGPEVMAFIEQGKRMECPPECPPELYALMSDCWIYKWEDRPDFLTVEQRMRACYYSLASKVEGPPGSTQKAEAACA
Conditions: at 0.1 µM.

The target of experiment [15] is T3, Tyrosine-protein kinase ZAP-70 (Homo sapiens). To be noted: at 1 µM.
The target in experiment [16] is Serine/threonine-protein kinase B-raf (Homo sapiens) (UniProt P15056). Conditions: at 0.1 µM.
Serine/threonine-protein kinase B-raf (Homo sapiens), sequence (P15056 whole entry): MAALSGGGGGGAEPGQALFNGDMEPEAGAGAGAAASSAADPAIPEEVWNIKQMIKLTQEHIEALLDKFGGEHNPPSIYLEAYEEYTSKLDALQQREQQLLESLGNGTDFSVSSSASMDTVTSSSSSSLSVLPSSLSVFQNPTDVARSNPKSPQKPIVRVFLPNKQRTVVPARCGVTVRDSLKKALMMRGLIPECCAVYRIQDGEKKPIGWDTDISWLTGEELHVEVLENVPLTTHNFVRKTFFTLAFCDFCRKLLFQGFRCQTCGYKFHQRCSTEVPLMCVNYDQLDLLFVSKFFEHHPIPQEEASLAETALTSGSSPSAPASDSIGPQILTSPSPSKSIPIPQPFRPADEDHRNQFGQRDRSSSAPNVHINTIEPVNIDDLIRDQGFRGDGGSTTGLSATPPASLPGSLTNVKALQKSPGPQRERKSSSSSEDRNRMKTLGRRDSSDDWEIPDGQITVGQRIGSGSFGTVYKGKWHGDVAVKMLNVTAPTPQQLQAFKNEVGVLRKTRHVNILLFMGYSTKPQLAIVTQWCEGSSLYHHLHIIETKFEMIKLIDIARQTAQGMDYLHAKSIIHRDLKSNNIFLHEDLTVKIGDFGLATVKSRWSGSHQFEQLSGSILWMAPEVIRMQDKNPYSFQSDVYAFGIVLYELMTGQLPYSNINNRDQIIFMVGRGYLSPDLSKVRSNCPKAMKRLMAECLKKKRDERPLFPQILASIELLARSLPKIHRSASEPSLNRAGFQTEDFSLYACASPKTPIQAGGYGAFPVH
Experiment [17] shares this target. Conditions: at 1 µM.
Experiment [18] concerns Serine/threonine-protein kinase B-raf (Homo sapiens), P15056 [V600E]. To be noted: at 0.1 µM.
Serine/threonine-protein kinase B-raf (Homo sapiens), P15056 [V600E], sequence (P15056 whole entry V600E): as the sequence (P15056 whole entry) above, with V600E counted along it
Experiment [19] shares this test system. Conditions: at 1 µM.
The target in experiment [20] is RAF proto-oncogene serine/threonine-protein kinase (Homo sapiens) (UniProt P04049). Conditions: at 0.1 µM.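 Also: values are mean CRAF kinase inhibition from profiling of the GSK Published Kinase Inhibitor Set.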

Tyrosine-protein kinase Yes (Homo sapiens), sequence (P07947 2-543 limits assumed): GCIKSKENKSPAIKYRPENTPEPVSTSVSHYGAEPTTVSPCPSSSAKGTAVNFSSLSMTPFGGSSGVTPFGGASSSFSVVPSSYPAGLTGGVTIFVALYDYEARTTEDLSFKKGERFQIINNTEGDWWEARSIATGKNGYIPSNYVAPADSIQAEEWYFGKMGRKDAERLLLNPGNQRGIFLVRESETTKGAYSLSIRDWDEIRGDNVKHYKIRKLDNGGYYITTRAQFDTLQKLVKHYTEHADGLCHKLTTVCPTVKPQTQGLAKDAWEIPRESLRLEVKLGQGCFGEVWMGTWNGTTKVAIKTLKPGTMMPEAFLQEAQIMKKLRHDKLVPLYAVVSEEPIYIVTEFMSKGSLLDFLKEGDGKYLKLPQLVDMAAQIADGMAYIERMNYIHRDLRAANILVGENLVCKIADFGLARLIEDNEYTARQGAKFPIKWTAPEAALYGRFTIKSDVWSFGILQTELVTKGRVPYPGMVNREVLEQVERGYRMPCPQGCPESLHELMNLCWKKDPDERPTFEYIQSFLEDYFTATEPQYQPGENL
Fibroblast growth factor receptor 4 (Homo sapiens), sequence (P22455 22-802 limits assumed): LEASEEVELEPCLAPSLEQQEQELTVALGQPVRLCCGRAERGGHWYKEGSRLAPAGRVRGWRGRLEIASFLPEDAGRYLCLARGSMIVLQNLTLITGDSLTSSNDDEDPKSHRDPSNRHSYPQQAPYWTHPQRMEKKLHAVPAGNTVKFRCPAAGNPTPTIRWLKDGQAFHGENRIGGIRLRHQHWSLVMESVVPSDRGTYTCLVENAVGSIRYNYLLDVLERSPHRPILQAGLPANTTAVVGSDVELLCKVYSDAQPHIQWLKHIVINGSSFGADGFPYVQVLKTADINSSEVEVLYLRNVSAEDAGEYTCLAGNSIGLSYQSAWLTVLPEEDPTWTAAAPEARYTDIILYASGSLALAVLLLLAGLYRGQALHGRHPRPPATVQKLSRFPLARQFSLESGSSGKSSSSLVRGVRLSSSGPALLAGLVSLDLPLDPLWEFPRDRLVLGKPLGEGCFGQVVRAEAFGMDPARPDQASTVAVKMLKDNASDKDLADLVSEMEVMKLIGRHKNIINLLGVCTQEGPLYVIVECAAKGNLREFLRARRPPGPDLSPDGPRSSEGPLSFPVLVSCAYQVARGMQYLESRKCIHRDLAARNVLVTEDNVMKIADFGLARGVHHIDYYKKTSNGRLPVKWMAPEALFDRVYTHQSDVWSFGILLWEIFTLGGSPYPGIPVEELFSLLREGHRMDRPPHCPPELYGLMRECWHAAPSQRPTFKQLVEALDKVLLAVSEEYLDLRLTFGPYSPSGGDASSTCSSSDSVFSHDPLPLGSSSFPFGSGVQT

For `CC(=O)Nc1cccc(C#Cc2cncnc2Nc2ccc(OCc3cccc(F)c3)c(Cl)c2)c1`, the inhibition in [1] worked out at 1.74%; in [2], 2.84%; in [3] it was 9.6%; in experiment [4], 2.19%; in experiment [5], 3.25%; in [6], 2.59%. Besides, the inhibition in experiment [7] was 2.38%; in [8] it was -3.37%; in [9], 0.26%; in [10] it was 3.62%; in experiment [11], 0.81%; in [12], 1.2%. Besides, the inhibition in [13] was found to be 1.7%; in [14], 3.59%; in experiment [15] it was 6.95%; in [16], 1.95%; in experiment [17] it was 1.44%; in experiment [18] it was 1.85%. Moreover, the inhibition was 2.03% in experiment [19] and 2.77% in experiment [20].

Turning to `FC(F)(F)c1cccc(-c2nn3ncccc3c2-c2ccnc(Nc3ccc4c(c3)OCCO4)n2)c1`, the inhibition in experiment [1] amounted to 2.21%; in experiment [2] it was 32.5%; in experiment [3], 75.3%; in [4], 0.57%; in experiment [5], 12%; in [6], 0.74%. Further, the inhibition in experiment [8] is -3.8%; in [9] it was -3.08%; in experiment [10] it was 4.46%; in [11], 22.9%; in [12] it was 32.1%; in [13] it was 82.8%. The inhibition in experiment [14] worked out at 2%; in experiment [15], 3.05%; in [16] it was 2.88%; in [17], 6.42%; in experiment [18] it was 1.76%; in [19] it was 7.02%. In addition, in experiment [20], the inhibition was -1.62%.

On to `CC(C)COC(=O)c1ccc2c(c1)/C(=C/Nc1ccc(S(N)(=O)=O)cc1)C(=O)N2`, for which the inhibition in [1] is 2.26%; in experiment [2], 4.59%; in experiment [3], 32%; in [4] it was 4.68%; in experiment [5], 39.4%; in experiment [7] it was 56%. Also, the inhibition in experiment [8] was found to be 58.7%; in experiment [9], 4.42%; in experiment [10], 0.69%; in experiment [11], 17%; in experiment [12], 0.49%; in experiment [13] it was 22.1%. Further, the inhibition in experiment [14] is -2.35%; in experiment [15] it was 1.21%; in [16], 2.66%; in [17] it was 32.8%; in experiment [18], 1.68%; in experiment [19], 34%. Besides, the inhibition in experiment [20] was -3.89%.

Consider `Cc1ccc2c(-c3ccnc(Nc4ccccc4)n3)c(-c3ccc(F)cc3)nn2n1`, for which the inhibition in experiment [1] came to 1.8%; in experiment [2] it was 40.7%; in experiment [3] it was 78.4%; in [4], 2.49%; in experiment [5], 22.1%; in experiment [6], 2.15%. The inhibition in experiment [7] is 4.21%; in experiment [8] it was 3.24%; in experiment [9], -1.64%; in [10] it was 3.56%; in experiment [11], 25.6%; in experiment [12] it was 58.4%. Besides, the inhibition in [13] came to 92.1%; in experiment [14] it was 2.85%; in experiment [15] it was 2.04%; in experiment [16] it was 6.37%; in experiment [17], 15.5%; in [18], 4.53%. Also, the inhibition is 13% in experiment [19] and -2.73% in experiment [20].

For the compound `CCN1CCC(CC(=O)Nc2n[nH]c3nnc(-c4cccc(F)c4F)cc23)CC1`, the inhibition in experiment [1] is -2.43%; in [2], 2.47%; in experiment [3], 1.19%; in experiment [4], 0.64%; in experiment [5], -0.57%; in experiment [6], 3.74%. In addition, the inhibition in experiment [7] is 1.44%; in experiment [9], 2.26%; in experiment [10], 1.36%; in [11] it was 1.73%; in experiment [12], 2.07%; in experiment [13] it was 5.8%. Moreover, the inhibition in experiment [14] was -0.89%; in [15], 0.5%; in [16] it was 3.25%; in experiment [17], 2.64%; in [18] it was 2.74%; in experiment [19], 1.57%. In addition, the inhibition in [20] is 10.2%.

For `Fc1cccc(COc2ccc(Nc3ncnc4sc(-c5ccco5)cc34)cc2Cl)c1`, the inhibition is -0.7% in experiment [1]; 3.8% in experiment [2]; 8.35% in experiment [3]; 2.39% in [4]; 2.46% in experiment [5]; 4.08% in experiment [7]. For the same compound, the inhibition was -8.41% in experiment [8]; -1.9% in experiment [9]; 5.86% in [10]; 1.85% in [11]; 1.73% in experiment [12]; 4.21% in experiment [13]. In addition, the inhibition in experiment [14] was determined as 0.85%; in experiment [15], 2.41%; in experiment [16], 6.56%; in [17], 5.32%; in experiment [18] it was 4.59%; in experiment [19], 3.4%. For the same compound, the inhibition in experiment [20] was -0.33%.

Consider `CS(=O)(=O)CCNCc1coc(-c2ccc3ncnc(Nc4ccc(OCc5ccccc5)cc4)c3c2)c1`, for which the inhibition stood at 1.09% in experiment [1]; 3.94% in experiment [2]; 14.9% in [3]; 3.16% in [4]; 2.3% in experiment [5]; 3.27% in [6]. For the same compound, the inhibition is 9.61% in experiment [7]; -1.74% in experiment [8]; 0.61% in [9]; 2.35% in [10]; 2.91% in experiment [11]; 4.14% in [12]. Moreover, the inhibition in experiment [13] was found to be 26.2%; in [14], 1.16%; in experiment [15] it was 2.06%; in [16] it was 3.09%; in experiment [17], 6.31%; in [18] it was 3.49%. The inhibition in experiment [19] turned out to be 3.25%; in experiment [20], 2.12%.
